{
  "source": "the supplement of paper PMC10338343",
  "note": "± gives the standard deviation.",
  "data": [
    {"tested_on": "MILI (PIWIL2) piRISC loaded with L1MC piRNA (26 nt)", "assay": "pre-steady-state target cleavage rate (min^-1); guide: L1MC piRNA 5'p-UAACUAAAUACUAUGCAAGCUGUAGG; higher = faster piRNA-guided slicing of the target", "conditions": "auxiliary factor: 500 nM mouse GTSF1", "experimental": "(§1)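 Cleave-'n-Seq: a library of target RNAs (target site embedded in constant flanks, ACAGCATTCCGCGTTAGTGATATCCG... 5' flank; DNA-blocked outside the site) at 0.1 nM was incubated with 1 nM active mouse MILI or MIWI piRISC (synthetic 5'-monophosphorylated piRNA guide) with or without 500 nM mouse GTSF1 at 33 °C for 1 min to 16 h. Uncleaved targets were sequenced and normalised to non-target controls, and the pooled three trials were fitted to a burst-and-steady-state model to give the pre-steady-state cleavage rate (min^-1; k3 is constrained to at most 1e-4). Sequence is the target site only; target names encode pairing extent (gX:gY) and contiguous / 1-mismatch / 2-mismatch / bulge geometry. Fits with R² ≤ 0 are excluded.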", "values": [
      {"sequence": "UCCUGGAUGUCGAUGCAUAGUCUUUAGUUA", "pre-steady-state target cleavage rate": "0.0205 ± 0.0056"},
      {"sequence": "UCCUGGAUGAGCUUGCAUAGUAUUUGAGUUA", "pre-steady-state target cleavage rate": "0.307 ± 0.051"},
      {"sequence": "UCCUGGAACAGCUUGCAUAGUUUUAAGUUA", "pre-steady-state target cleavage rate": "0.0465 ± 0.009"},
      {"sequence": "UCCUGGAUGUGCUUGCGUAGUAUUUAGUUA", "pre-steady-state target cleavage rate": "0.0451 ± 0.013"},
      {"sequence": "UCCUGGAUCAGGAUGCAUAGUAUUUAGUAA", "pre-steady-state target cleavage rate": "0.128 ± 0.012"},
      {"sequence": "UCCUGCUACAGCUUGCUUACUAUUUAGUUA", "pre-steady-state target cleavage rate": "0.114 ± 0.016"},
      {"sequence": "UCCUGCUACACCUUGCAUAGUAUUUAGUAA", "pre-steady-state target cleavage rate": "0.192 ± 0.035"},
      {"sequence": "UCCUGGAUGUCCUUGCUUAGAAUUUAGUUA", "pre-steady-state target cleavage rate": "0.00442 ± 0.004"},
      {"sequence": "UCCUGCUACAGCUCGCAUAGUAUUUAGUUA", "pre-steady-state target cleavage rate": "0.264 ± 0.015"},
      {"sequence": "UCCUCCUACAGCUUGCAUAGUAUCUAGUUA", "pre-steady-state target cleavage rate": "0.176 ± 0.02"},
      {"sequence": "UCCUGGUACAGCUUGCAUAGUAAUUAGAAA", "pre-steady-state target cleavage rate": "0.0664 ± 0.018"},
      {"sequence": "UCCUGGAUGUGCUUGCAUAGUAUAUUGUUA", "pre-steady-state target cleavage rate": "0.0146 ± 0.0062"},
      {"sequence": "UCCUGGUACAGCUUCGUUAGUAUUUAGUUA", "pre-steady-state target cleavage rate": "0.128 ± 0.013"},
      {"sequence": "UCCUCCUUCAGCUAGCAUAGUAUUUAGUUA", "pre-steady-state target cleavage rate": "0.228 ± 0.017"},
      {"sequence": "UCCUCCUACAGCUAGCAUAGUAUUUAGUAA", "pre-steady-state target cleavage rate": "0.199 ± 0.023"},
      {"sequence": "UCCUGGAUCAGCUAGCAUAGUAUUUAGUUA", "pre-steady-state target cleavage rate": "0.236 ± 0.012"},
      {"sequence": "UCCUGCUACAGCUUGCCAUAGUAUUUAGUUA", "pre-steady-state target cleavage rate": "0.128 ± 0.015"},
      {"sequence": "UCCUGCUACAGCUUGCAAAGUUUUUAGUUA", "pre-steady-state target cleavage rate": "0.0201 ± 0.0069"},
      {"sequence": "UCCUGGAUGUCCUUGCAUAGUAUAUUAGUUA", "pre-steady-state target cleavage rate": "0.188 ± 0.034"},
      {"sequence": "UCCUGGUACAGCUAGCAUAGUAUAUAGUUA", "pre-steady-state target cleavage rate": "0.183 ± 0.026"},
      {"sequence": "UCCUGGAUGUGCUGGCAUAGUAUUUAGUUA", "pre-steady-state target cleavage rate": "0.118 ± 0.012"},
      {"sequence": "UCCUGGAUCAGCAACCAUAGUAUUUAGUAA", "pre-steady-state target cleavage rate": "0.0962 ± 0.012"},
      {"sequence": "UCCUCCUACACCUUGCAUAGUAUUUUGUUA", "pre-steady-state target cleavage rate": "0.101 ± 0.026"},
      {"sequence": "UCCUCCUACAGCAUGCAUACUAUUUAGUUA", "pre-steady-state target cleavage rate": "0.0758 ± 0.011"}
    ]},
    {"tested_on": "MILI (PIWIL2) piRISC loaded with L1MC piRNA (26 nt)", "assay": "pre-steady-state target cleavage rate (min^-1); guide: L1MC piRNA 5'p-UAACUAAAUACUAUGCAAGCUGUAGG; MIWI and MILI are mouse PIWI proteins and EfPiwi is from a freshwater sponge; tags in brackets are library labels; higher = faster piRNA-guided slicing of the target", "conditions": "auxiliary factor: none (no GTSF1)", "experimental": "as §1", "values": [
      {"sequence": "UCCUGGAUGUCGAUGCAUAGUCUUUAGUUA", "pre-steady-state target cleavage rate": "0.00627 ± 0.002"},
      {"sequence": "UCCUGGAUGAGCUUGCAUAGUAUUUGAGUUA", "pre-steady-state target cleavage rate": "0.00461 ± 0.0029"},
      {"sequence": "UCCUGGAUGUGCUUGCGUAGUAUUUAGUUA", "pre-steady-state target cleavage rate": "0.0145 ± 0.0037"},
      {"sequence": "UCCUGGAUCAGGAUGCAUAGUAUUUAGUAA", "pre-steady-state target cleavage rate": "0.00364 ± 0.002"},
      {"sequence": "UCCUGCUACAGCUUGCUUACUAUUUAGUUA", "pre-steady-state target cleavage rate": "0.00371 ± 0.0023"},
      {"sequence": "UCCUGCUACACCUUGCAUAGUAUUUAGUAA", "pre-steady-state target cleavage rate": "0.00445 ± 0.0026"},
      {"sequence": "UCCUGCUACAGCUCGCAUAGUAUUUAGUUA", "pre-steady-state target cleavage rate": "0.00757 ± 0.0027"},
      {"sequence": "UCCUCCUACAGCUUGCAUAGUAUCUAGUUA", "pre-steady-state target cleavage rate": "0.00564 ± 0.0022"},
      {"sequence": "UCCUGGUACAGCUUCGUUAGUAUUUAGUUA", "pre-steady-state target cleavage rate": "0.00406 ± 0.0022"},
      {"sequence": "UCCUCCUUCAGCUAGCAUAGUAUUUAGUUA", "pre-steady-state target cleavage rate": "0.00519 ± 0.0022"},
      {"sequence": "UCCUCCUACAGCUAGCAUAGUAUUUAGUAA", "pre-steady-state target cleavage rate": "0.00331 ± 0.0021"},
      {"sequence": "UCCUGGAUCAGCUAGCAUAGUAUUUAGUUA", "pre-steady-state target cleavage rate": "0.00845 ± 0.0024"},
      {"sequence": "UCCUGGAUGUCCUUGCAUAGUAUAUUAGUUA", "pre-steady-state target cleavage rate": "0.00666 ± 0.0032"},
      {"sequence": "UCCUGGUACAGCUAGCAUAGUAUAUAGUUA", "pre-steady-state target cleavage rate": "0.00329 ± 0.0024"},
      {"sequence": "UCCUGGAUGUGCUGGCAUAGUAUUUAGUUA", "pre-steady-state target cleavage rate": "0.0112 ± 0.0037"},
      {"sequence": "UCCUCCUACAGCAUGCAUACUAUUUAGUUA", "pre-steady-state target cleavage rate": "0.00328 ± 0.0022"}
    ]}
  ]
}
